According to PubChem BioAssay AID1159580 (chemical genetic matrix, 2015):
Hit rate of the full screen: of about 5,500 compounds, about 2,000 (36%) were called active. About 18% were inconclusive and are not listed. No stated cut-off is given here; in the data, active means normalized growth mostly below about 0.91 (no sharp cut-off); inconclusive means no clear call, values can overlap the other calls; inactive means mostly above about 0.92. Some of the results follow.

Assay: chemical genetic growth profiling, strain panel (AID 1159580);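 further: tested at 20 µM; growth read once vehicle control cultures reached saturation at 30 °C; 1 = growth at the plate median or of vehicle wells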
Settings: S. cerevisiae deletion strains, growth OD

Measured: normalized growth

CCOC(=O)C(c1ccccc1)C(Nc1ccc(Cl)c(Cl)c1)c1ccccn1 (configuration not stated)
active: locus YLR039C, strain RIC1, stronger effect = lower value 1.21 [resistant]
inactive: locus YAL013W, strain DEP1, stronger effect = lower value 1.01 | locus YBR229C, strain ROT2, stronger effect = lower value 1.01 | locus YCL061C, strain MRC1, stronger effect = lower value 1.02 | locus YDL101C, strain DUN1, stronger effect = lower value 1.03 | locus YDR150W, strain NUM1, stronger effect = lower value 1.02 | locus YEL061C, strain CIN8, stronger effect = lower value 0.996 | locus YGR078C, strain PAC10, stronger effect = lower value 1.01 | locus YHR030C, strain SLT2, stronger effect = lower value 1.11 | locus YHR087W, strain rtc3, stronger effect = lower value 0.986 | locus YJR043C, strain POL32, stronger effect = lower value 1.03 | locus YJR075W, strain HOC1, stronger effect = lower value 1.03 | locus YKL190W, strain CNB1, stronger effect = lower value 1.01 | locus YLR058C, strain SHM2 (second series), stronger effect = lower value 1.01 | locus YLR085C, strain ARP6, stronger effect = lower value 1.02 | locus YLR262C, strain YPT6, stronger effect = lower value 1.15 | locus YML094W, strain GIM5, stronger effect = lower value 1.01 | locus YMR219W, strain ESC1, stronger effect = lower value 1 | locus YMR263W, strain SAP30, stronger effect = lower value 0.985 | locus YNL128W, strain TEP1, stronger effect = lower value 1.03 | locus YNL153C, strain GIM3, stronger effect = lower value 1.01 | locus YNL298W, strain CLA4 (second series), stronger effect = lower value 1.01 | locus YNL322C, strain KRE1, stronger effect = lower value 1.01 | locus YNR030W, strain Alg12, stronger effect = lower value 1.01 | locus YPL055C, strain LGE1, stronger effect = lower value 0.995 | locus YPL241C, strain CIN2, stronger effect = lower value 1.01 | locus YPR135W, strain CTF4, stronger effect = lower value 1.01
